PINK1 expr mod: A Quantitative High throughput Screen to Identify Chemical Modulators of PINK1 Expression. PINK1 immunofluorescence, high-content cytometry, 24 h. 0.2% of 410,000 active. Potency, µM (top dose mostly 76.6 µM), usual class: activators; active = well fitted activation curve with a large enough effect; inconclusive = small, poorly fitted or top-dose-only effect; cell line not stated here; note: nearly all actives have a fitted effect of over 65% in size
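Measures PINK1 amount and localization on or inside mitochondria by immunofluorescence. Stable cells get compounds at 5 concentrations for 24 hours before fixation and staining; CCCP controls included.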
PKM2 activator: qHTS Assay for Activators of Human Muscle isoform 2 Pyruvate Kinase. purified PKM2, Kinase-Glo ATP luminescence, activation; response scale: 0% is enzyme alone, no compound. Potency, µM (highest dose often 57.5 µM), most hits filed as activators. 0.34% of 260,000 active. AID 1631, 2009; note: nearly all actives have a fitted effect of over 55% in size
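Purified hPK-M2 (>95% pure) converted ADP (0.1 mM final) to ATP with 0.5 mM PEP in 50 mM imidazole pH7.2, KCl, MgCl2, Tween 20, BSA; 1 h at room temperature. ATP detected by Kinase-Glo luminescence.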
B2AR arrestin: qHTS assay of beta-arrestin-biased ligands of beta2-adrenergic receptor; Beta-2 adrenergic receptor (Homo sapiens), P07550; beta-arrestin recruitment to beta2AR, cell-based reporter; Potency, µM (doses to about 46.1 µM), actives largely listed as activators; 0.02% of 330,000 active; note: nearly all actives have a fitted effect of over 65% in size
Target sequence (P07550 whole entry, looked up): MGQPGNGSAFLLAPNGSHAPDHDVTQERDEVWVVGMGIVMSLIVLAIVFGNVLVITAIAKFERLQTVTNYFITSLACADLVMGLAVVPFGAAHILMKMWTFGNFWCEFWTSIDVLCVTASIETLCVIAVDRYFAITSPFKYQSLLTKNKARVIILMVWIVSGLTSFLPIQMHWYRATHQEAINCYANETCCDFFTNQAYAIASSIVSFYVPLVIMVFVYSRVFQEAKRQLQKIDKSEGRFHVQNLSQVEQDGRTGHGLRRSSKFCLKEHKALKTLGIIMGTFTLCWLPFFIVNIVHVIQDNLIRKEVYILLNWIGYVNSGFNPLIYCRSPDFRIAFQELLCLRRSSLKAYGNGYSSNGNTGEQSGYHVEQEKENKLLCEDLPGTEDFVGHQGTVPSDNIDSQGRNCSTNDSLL
Epigenetic reg: Quantitative High-Throughput Screen for Regulators of Epigenetic Control. murine LDR cells, GFP reporter derepression, 30 h. Potency, µM (titrated, usually from 53.9 µM), usual class: activators. 0.2% of 280,000 active; note: nearly all actives have a fitted effect of over 60% in size
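Readout is the number of GFP-expressing murine LDR cells, counted by cytometry following washing. Cells were treated with compound for 30 h at 37 C; the stably integrated CMV-GFP locus is normally silent.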
IL-2 act: qHTS of IL-2 Activators | 0.065% of 360,000 active | activation, % (series mostly up to about 46 µM) | IL-2 activation reporter assay, cell-based qHTS; stimulated with anti-CD3/CD4/CD28 beads; in transgenic mouse T cells; in the data active = activation above about 50%; inconclusive = mostly about 30% to 49%
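EGFP and DsRed fluorescence is measured by plate cytometry in unstimulated transgenic mouse T cells exposed to compound for 60 minutes, then stimulated 18 hours at 37 degrees C with anti-CD3/anti-CD4 beads plus anti-CD28.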
A number is an active result; - = inactive; ? = inconclusive; . = no result shown; ! = not active in a repeat; [ ] = another dose, or the depositor's remark. Most compounds without a hit are left out; they make up all but 0.58% or so of the library. Unless noted, calls come from the whole dose curve; as a rule, active = well fitted curve in the direction sought with a large enough effect; inconclusive = small, poorly fitted or top-dose-only effect, or another doubt; inactive = no such curve, though single readings can be large; an effect the other way counts as inactive or inconclusive.

SMILES	PINK1 expr mod	PKM2 activator	B2AR arrestin	Epigenetic reg	IL-2 act
CCN(CC)c1ccc(/C=C(\C#N)c2nc(-c3cccs3)c(NC(C)=O)s2)cc1	.	-	-	1.6µM	.
CCOC(=O)c1sc(N)c(C(=O)Nc2ccc(C)cc2C)c1C	.	.	.	-	.
CCOn1c(=O)c(C)[n+]([O-])c2ccccc21	-	-	-	20µM	-
CN1C(=O)/C(=C\c2cc(N=Nc3ccccc3)ccc2O)SC1=S	39.8µM	-	-	-	-
COc1cccc(C2(CC(=O)N3CCC(c4nc5ccc(F)cc5[nH]4)CC3)CC(=O)N(C)C2=O)c1 (centres undefined)	-	.	.	.	.
COC(=O)c1[nH]c2cc(OC)c(OC)cc2c1/C=N/Nc1ccccc1	-	.	-	.	532
COc1cc(CN2CCOc3ccc(CN4CCC(O)(c5cccnc5)CC4)cc3C2)cc(OC)c1	-	.	.	.	.
Cc1cccc2nc(CNC(=O)CN3Cc4cc(Cl)ccc4OC(C)C3)cn12 (centres undefined)	-	.	.	.	.
CCN1CCc2c(sc(N)c2C#N)C1	-	-	-	-	-
CC1=NN(C(N)=S)C(=O)C1N=Nc1ccc(F)cc1 (centres undefined)	-	.	2.5µM	.	-
COc1ccc(/C=C(\C#N)c2nc(-c3cc4c(ccc5ccccc54)oc3=O)cs2)cc1O	-	.	.	13µM	.
COCC(=O)Nc1cc(C(=O)N2CCc3c([nH]c4ccccc34)C2)cc2nc(-c3ccccc3)n(C)c12	-	.	.	.	.
Cc1cc(C(=O)NCc2nc(-c3cccc(NC(=O)c4cc(C)oc4C)c3)oc2C)nc(C)n1	-	.	.	.	.
CCCc1ccc(C(=O)NNC(=O)c2ccc(Br)cc2)cc1	-	-	-	-	-
CCN(Cc1ccccc1)S(=O)(=O)c1cc(C(=O)Nc2cc(Cl)cc(Cl)c2)ccc1F	44.7µM	.	.	-	.
COc1cccc(/C(O)=C/c2nc3ccc(C(=O)NCCc4cccc(C)c4)cc3[nH]c2=O)c1	?	-	-	14.1µM	-
C/C=C/C=C/C(=O)N1CC2(CC(c3cccc(NC(=O)CCCCC)c3)=NO2)C[C@H]1C(N)=O (some centres undefined)	-	7.9µM	-	-	-
Cc1ncc2c(c1CNS(=O)(=O)N(C)C)CCN(C(=O)/C=C/c1ccccc1)C2	-	.	.	.	.
CO[C@H]1[C@H](NC(=O)c2ccsc2)c2ccccc2C12CCN(Cc1cc3ccccc3o1)CC2	-	.	.	.	.
NS(=O)(=O)c1ccc(-c2ccc(/C=N/NC(=O)c3ccc([N+](=O)[O-])cc3)o2)cc1	39.8µM	-	-	-	-
COC(=O)CSc1nnc(-c2ccc(NS(=O)(=O)c3ccccc3)cc2)o1	-	25.1µM	-	-	-
Cc1ccc(NC(=O)/C(C#N)=C\c2ccc(-c3ccc(Cl)cc3)o2)c(C)c1	-	.	.	3.5µM	.
COc1ccc(NC(=O)c2noc3c2CCC3)cc1	-	-	-	-	-
O=C(O)c1ccc(N=NNc2cccc([N+](=O)[O-])c2)cc1	-	-	-	-	-
Cc1ccccc1C1(CC(=O)N2CCCC(C)C2)CC(=O)N(Cc2cccnc2)C1=O (centres undefined)	-	.	.	.	.
SMILES	PINK1 expr mod	PKM2 activator	B2AR arrestin	Epigenetic reg	IL-2 act
COc1ccccc1C1CN(Cc2cccc(O)c2)Cc2ccccc2O1 (centres undefined)	-	.	.	.	.
CCN(CC)c1ccc(/C=C2\SC(=O)N(C(C)C)C2=O)o1	?	13µM	-	7.1µM	-
Cc1nn(C)c(C)c1N1C(=O)c2cccc3c(N)ccc(c23)C1=O	-	-	-	-	-
CS(=O)(=O)Nc1cc(C(=O)N2CCNC(=O)C2)c2c(c1)ncn2CCc1ccccc1	-	.	.	.	.
Cn1c2cc(Br)sc2c2cnn(Cc3c(F)cccc3F)c(=O)c21	.	.	-	.	.
CC(C=NNc1ccc([N+](=O)[O-])cn1)=Cc1ccccc1	28.2µM	.	.	.	-
CSc1nc2ccc(NS(=O)(=O)c3c(Cl)cccc3Cl)cc2s1	-	?	-	-	-
COCc1c(C(=O)NC2CCCC2)cnn1-c1nccc(-c2cccs2)n1	-	.	.	.	.
Cc1cccn2c(=O)c3cc(C(=O)NC4CCCCC4)c(=N)n(Cc4ccc(F)cc4)c3nc12	-	-[0.46 µM]	-	.	154
Cc1cc(C)cc(Nc2cc(=O)n(C3CCCCC3)c(=O)[nH]2)c1	?	-	-	-	-
COc1ccc(C(=O)Nc2sc3c(c2C#N)CCN(C(C)=O)C3)cc1	-	-	-	-	-
Cc1cc(C(=O)NCC2CCC3(CCN(Cc4ccc(-c5ccccc5)cc4)CC3)O2)n(C)n1 (centres undefined)	-	.	.	.	.
O=C(O)c1ccccc1C=NNc1ccc([N+](=O)[O-])cn1	-	.	.	.	-
CC(C)(C)NC(=S)N/N=C\c1ccc(-c2ccc([N+](=O)[O-])cc2)o1	-	?	-	12.6µM	-
CCNc1ncc2nc(-c3cn(C)c4ccccc34)c(=O)n(-c3ccc(OC)cc3)c2n1	28.2µM	.	.	.	.
COc1cc2c3nnc(-c4ccc(F)cc4)c-3cn(Cc3ccc(C)cc3)c2cc1OC	?	-	-	6.31µM	349.4
O=C(NCc1ccc2c(c1)OCO2)C1CCN(S(=O)(=O)c2cccs2)CC1	-	8.9µM	-	-	-
C/C(=N/N=C(\C)c1ccccc1O)c1ccccc1O	32µM	.	-	.	-
CC(C)[C@@H]1CC[C@@H](C)C[C@H]1OC(=O)C[n+]1cc(-c2ccc(Cl)cc2)n2c1CCCCC2	?	-	-	-	-
CC(C)(C)c1ccc(S(=O)(=O)N[C@H]2CC[C@@H](n3cc(C(=O)N4CCCC4)nn3)CC2)cc1	-	.	.	.	.
C=CC(=O)N1CCC[C@@H](n2nc(-c3ccc(Oc4ccccc4)cc3)c3c(N)ncnc32)C1	-	.	.	.	.
CCOCCCNc1nc2c(C)cccn2c(=O)c1/C=C1\SC(=S)N(C(C)CC)C1=O (centres undefined)	-	-	-	3.16µM	-
CCc1nnc(NS(=O)(=O)c2ccc(NC(=O)Nc3ccc(OC)cc3)cc2)s1	-	-	-	.	-
O=C(c1ccc(NS(=O)(=O)c2cccc3cccnc23)cc1)N1CCOCC1	-	.	.	.	-
CC(C)Oc1ccc(F)cc1-c1cc(C(=O)NCc2cc(C(F)(F)F)cc(C(F)(F)F)c2)[nH]n1	35.5µM	.	.	.	-
C=CCOn1c(=O)c(C)[n+]([O-])c2ccccc21	-	-	-	?	-

Screening data deposited in PubChem BioAssay by National Center for Advancing Translational Sciences (NCATS).
